# Compound activity as filed in PubChem BioAssay.
# TbPYK inhibitor – qHTS of Trypanosoma Brucei Inhibitors. Potency, µM (doses to about 76.8 µM), without a hit: at the highest dose activity, negative = inhibition, actives largely listed as inhibitors. hit rate 0.12% among 410,000. TbPYK enzyme, Kinase-Glo Plus ATP luminescence, 45 min. AID 624173, 2012; note: potency is the fitted concentration of half-maximal effect; % is set by controls: 0 for no effect and ±100 for the full control effect; nearly all actives have a fitted effect of over 50% in size
#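 TbPYK + substrate in 50 mM TEA pH 7.2, 100 mM KCl, 10 mM MgCl2, 0.05% BSA, 0.01% Tween-20; cpd pinned; ADP 130 uM final; 45 min RT; Kinase-Glo Plus 10 min; luminescence endpoint.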
# LmPK inh – qHTS Assay for Inhibitors of Leishmania Mexicana Pyruvate Kinase (LmPK). hit rate 0.37% among 290,000. purified LmPK, Kinase-Glo ATP luminescence, 1 h. Potency, µM (series often up to 57.5 µM), inactives show top-dose activity change, negative = inhibition, most hits filed as inhibitors. AID 1721, 2009; note: potency is the fitted concentration of half-maximal effect; % is set by controls: 0 for no effect and ±100 for the full control effect
# Target sequence (Q27686 whole entry, looked up): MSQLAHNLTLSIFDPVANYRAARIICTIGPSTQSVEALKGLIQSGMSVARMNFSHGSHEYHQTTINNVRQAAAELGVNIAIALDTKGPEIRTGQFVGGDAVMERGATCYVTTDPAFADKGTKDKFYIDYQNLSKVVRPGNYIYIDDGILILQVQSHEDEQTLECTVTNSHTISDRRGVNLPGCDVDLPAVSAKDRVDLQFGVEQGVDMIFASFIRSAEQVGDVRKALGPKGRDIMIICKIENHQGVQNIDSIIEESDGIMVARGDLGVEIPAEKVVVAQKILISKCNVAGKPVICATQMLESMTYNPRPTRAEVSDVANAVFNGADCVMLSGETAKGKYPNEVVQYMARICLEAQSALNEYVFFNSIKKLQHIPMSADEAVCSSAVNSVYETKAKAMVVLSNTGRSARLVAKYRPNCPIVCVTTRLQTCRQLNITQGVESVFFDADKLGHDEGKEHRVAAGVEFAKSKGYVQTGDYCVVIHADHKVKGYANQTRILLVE
#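 In 50 mM imidazole pH 7.2 with 7 mM MgCl2, LmPK (0.1 nM) turned over PEP (0.5 mM) and ADP (0.1 mM) for 1 h at room temperature. Luciferase read-out of ATP.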
# Giardia FBPA inh – qHTS Assay for Inhibitors of Fructose-1,6-bisphosphate Aldolase from Giardia Lamblia; A8B2U2; purified Giardia FBPA; Potency, µM (doses to about 59.6 µM), without a hit: at the highest dose activity, negative = inhibition, hits mostly inhibitors; hit rate 0.71% among 290,000; AID 2451, 2010; note: potency is the fitted concentration of half-maximal effect; % is set by controls: 0 for no effect and ±100 for the full control effect; nearly all actives have a fitted effect of over 55% in size
#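 Giardia FBPA (40 nM reagent) was preincubated 10 min at RT with compound (up to 57.5 uM final), then substrate plus GAPDH/TPI/NAD/arsenate coupling system with diaphorase/resazurin was added; resorufin fluorescence (525/598 nm) was read after 20 min.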
# CHX counter – Cycloheximide Counterscreen for Small Molecule Inhibitors of Shiga Toxin. AID 2314, 2010. hit rate 12% among 300,000. cell reporter, cycloheximide protein synthesis inhibition counterscreen. max response, %; in the data active = max response mostly above about 13%, no sharp cut-off; inactive = mostly below about 14%; note: read at 38.3 µM for the half of the compounds with a filed dose; 0% is about no effect
# Sm TGR block – qHTS Assay for the Inhibitors of Schistosoma Mansoni Peroxiredoxins | Schistosoma mansoni thioredoxin glutathione reductase (TGR), Q962Y6 | purified TGR, DTNB reduction, TNB absorbance 405 nm | Potency, µM (top dose mostly 114 µM), without a hit: top-dose activity change, negative = inhibition, actives largely listed as inhibitors | hit rate 3% among 360,000; note: potency is the fitted concentration of half-maximal effect; % is set by controls: 0 for no effect and ±100 for the full control effect; nearly all actives have a fitted effect of over 60% in size
#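 Kinetic colorimetric format: TGR-catalysed, NADPH-driven DTNB reduction monitored via TNB absorbance. Enzyme dispensed at 20 nM; compound exposure 15 min at room temperature before reaction start.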
# Shiga toxin inh – A qHTS for Small Molecule Inhibitors of Shiga Toxin; AID 2315, 2010; hit rate 9.2% among 290,000; inhibition, % at 38.7 µM; Vero cells, Shiga toxin protein synthesis inhibition reporter; in the data active = inhibition mostly above about 28%, no sharp cut-off; inactive = mostly below about 43%; note: 0% is about no effect
# The depositor's hits bear a star; ? = inconclusive; . = not tested or not shown; + = active, no number. This excerpt belongs to a sample that is enriched for hits. Unless noted, calls come from the whole dose curve; as a rule, active = well fitted curve in the direction sought with a large enough effect; inconclusive = small, poorly fitted or top-dose-only effect, or another doubt; inactive = no such curve, though single readings can be large; an effect the other way counts as inactive or inconclusive.
SMILES,TbPYK inhibitor,LmPK inh,Giardia FBPA inh,CHX counter,Sm TGR block,Shiga toxin inh
O=C(Nc1nnc(Cc2ccc(Cl)cc2)s1)C1CCCO1 (centres undefined),-4%,-1%,0%,18,.,40
CCn1nc(C)c(NC(=O)CCCSc2nc(-c3ccco3)cc(C(F)(F)F)n2)c1C,2%,2%,1%,-5,50µM*,-2
C=CCn1c(SCC(=O)c2ccc(O)c(O)c2)nnc1-c1cccc(OC)c1,-16%,.,.,.,?,.
Cc1ccc(NC(=O)C2Oc3ccccc3OC2C)cc1 (centres undefined),1%,1%,5%,15*,1%,19
CCCN1CCC(=O)N([C@H](CSc2ccc(OC)cc2)CC(C)C)CC1,1%,2%,1%,27*,?,71*
COc1ccccc1NC(=O)C(=O)c1cn(CC(=O)N2CCOCC2)c2ccccc12,4%,-10%,.,12*,7%,35*
Cc1cc(C)c2nc(N)sc2c1,-12%,3%,6%,34*,11%,30
Cc1ccc(NC(=O)C2CCN(S(=O)(=O)c3ccc4c(c3)CCCN4C(=O)C3CCC3)CC2)cc1,-5%,.,.,.,-8%,.
COCCN(C(=O)c1cc(Cl)ccn1)c1c(N)n(Cc2ccccc2)c(=O)[nH]c1=O,2%,.,.,.,-17%,.
CC1=CCC2C(=O)N(CCc3c[nH]c4ccccc34)C(=O)C2C1 (centres undefined),1%,2%,-8%,23*,-16%,+
O=C1/C(=C/c2cccs2)SC(=S)N1c1ccccc1,0%,3%,10%,-3,-3%,36
CSc1oc(-c2cccs2)nc1S(=O)(=O)c1ccccc1,4%,6%,-29%,9,-20%,26
COC(=O)c1sccc1NC(=O)c1ccc2c(c1)OCO2,-3%,1%,0%,7,7%,-8
CC(C)(C)c1csc(NC(=O)c2cccnc2)n1,-1%,-11%,0%,13*,11%,17
CC(=O)Nc1nnc(-c2ccc3c(c2)CCCC3)o1,1%,-6%,-9%,46*,1%,65*
Cc1ccc2[nH]c(=O)c3cc(C(=O)NCc4cccc(Cl)c4)sc3c2c1,-6%,.,.,.,-10%,.
COc1ccc(OC)c(CCNC(=O)CCCn2c(=O)c3cccn3c3ccccc32)c1,0%,.,.,.,-2%,.
CCOC(=O)CC1C(=O)NCCN1C(=O)c1cc2c(=O)n3cccc(C)c3nc2s1 (centres undefined),-9%,-4%,-3%,-10,35µM*,12
CC1CCCCN1C(=O)CSc1ccc(-c2ccc(F)cc2)nn1 (centres undefined),-7%,5%,1%,19*,0%,41
COc1ccc(S(=O)(=O)N2Cc3ccccc3CC2C(=O)Nc2nccs2)cc1 (centres undefined),3%,1%,-7%,29*,-8%,75*
O=C(Cc1nc(=O)c2ccccc2s1)Nc1ccccc1,-3%,-1%,7%,59*,-31%,67*
O=C(Cc1cccs1)Nc1ccccc1-c1nc2ccccc2[nH]1,-4%,1%,-5%,-4,-1%,-2
c1ccc(-n2nnc(-c3nccs3)n2)cc1,-23%,.,.,.,.,.
CCOc1ccc(C(F)(F)F)cc1NC(C)=O,-7%,6%,-7%,-5,-27%,-9
CC1=NN(c2nc(-c3ccc(F)cc3)cs2)C(=O)C1,-5%,-1%,0%,-1,2%,-15
COc1ccc(N2C(=O)CS(=O)(=O)C23C(=O)N(Cc2ccc(F)cc2)c2ccc(C)cc23)cc1 (centres undefined),-5%,.,.,.,8%,.
